Measured values published in PubChem BioAssay (Tox21).
Records with an inconclusive call do not appear. A number with no mark means an inactive call. Calls of active or inactive are those of the source. Calls come from the whole dose curve; as a rule, active = well fitted activation curve with a large enough effect; inconclusive = small, poorly fitted or top-dose-only effect; inactive = flat fitted curve, though single readings scatter.

Experiment: qHTS assay to identify small molecule phospholipidosis (PLD) inducers (AID 1259344)
Details: HepG2 phospholipidosis, LipidTOX Red imaging, 24 h; series mostly up to 38.3 µM; PLD induction: at the top concentration
In short: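 Image-based: LipidTOX Red pit count/intensity per well and per cell; HepG2, 24 h compound at 37 C, PFA fixation, Hoechst counterstain.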
% is set by controls: 0 for no effect and ±100 for the full control effect.

| Compound | Potency | PLD induction |
| --- | --- | --- |
| CN=C(N)NCCC[C@H](N)C(=O)O | inactive | – |
| O=C(O)c1cc(=O)c2c3nc4ccccc4oc-3cc(=O)c2[nH]1 | – | -1.09% |
| CCc1cn([C@H]2C[C@H](O)[C@@H](CO)O2)c(=O)[nH]c1=O | – | -0.499% |
| OCl | – | -0.15% |
| C[Se]CC[C@H](N)C(=O)O | – | 1.44% |
| C[C@@H]1O[C@@H](OC[C@H]2O[C@@H](Oc3c(-c4ccc(OCCO)c(OCCO)c4)oc4cc(OCCO)cc(O)c4c3=O)[C@H](O)[C@@H](O)[C@@H]2O)[C@H](O)[C@H](O)[C@H]1O | – | 0.559% |
| CC1=C(/C=C/C(C)=C/C=C/C(C)=C/C=C/C=C(C)/C=C/C=C(C)/C=C/C2=C(C)CCCC2(C)C)C(C)(C)CCC1 | – | 0.0985% |
| C[C@]12O[C@H](C[C@]1(O)CO)n1c3ccccc3c3c4c(c5c6ccccc6n2c5c31)CNC4=O | – | -1.86% |
| CC/C=C\C/C=C\C/C=C\C/C=C\C/C=C\C/C=C\CCC(=O)O | – | 0.107% |
| O=c1[nH]c(=O)n([C@H]2C[C@H](O)[C@@H](CO)O2)cc1/C=C/Br | – | -1.81% |
| C=C1C(=C/C=C2\CCC[C@]3(C)[C@@H]([C@H](C)CCCC(C)C)CC[C@@H]23)C[C@@H](O)C[C@@H]1O | – | 1.32% |
| C[C@@H]1C[C@H]2[C@@H]3C[C@H](F)C4=CC(=O)C=C[C@]4(C)[C@@]3(Cl)[C@@H](O)C[C@]2(C)[C@H]1C(=O)COC(=O)C(C)(C)C | – | 0.359% |
| O=C(O)c1cc2cc(Cc3cccnc3)ccc2o1 | – | 0.373% |
| CCOc1ccc(S(=O)(=O)O)c2cccnc12 | – | -0.0145% |
| COc1ccc(/C=C/C(=O)Nc2ccccc2C(=O)O)cc1OC | – | 0.0503% |
